This passage reports outcome and AC50 results from PubChem BioAssay (EPA / NIEHS).

Where “and” joins values, the source holds several entries; their conditions need not be identical. Identical values can stand only once. Results filed as inconclusive are left out. Some structures have more than one record in an assay (separate samples or runs), and their calls can disagree. Calls of active or inactive are those of the source. How the source made its calls, unless noted: active means hit-call score of the fitted dose curve at least 0.9, where 1 is the maximum; inconclusive means response in the unintended direction; inactive means score below 0.9.

Read-out in experiment [1]: sulfotransferase 2A1 (SULT2A1), SULT2A1 (gene 6822)
Kind of experiment: LTEA_HepaRG_SULT2A1: Life Technologies and Expression Analysis (LTEA) Assay for sulfotransferase 2A1 (SULT2A1) using HepaRG (AID 2283531; active means hit-call score of the fitted dose curve at least 0.9, where 1 is the maximum; inactive means score below 0.9). The note with it: mRNA level, 48 h; actives raise or lower the signal. An outline of the steps: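 Cells were plated and cultured 48 h, switched to serum-free induction medium, then dosed in duplicate for 48 h (8 concentrations, max 100 uM). RNA was isolated and SULT2A1 expression measured by qRT-PCR; gain or loss of signal fitted relative to DMSO.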

Read-out in experiment [2]: Transforming Growth Factor (TGFA), TGFA (gene 7039)
Kind of experiment: LTEA_HepaRG_TGFA: Life Technologies and Expression Analysis (LTEA) Assay for Transforming Growth Factor (TGFA) using HepaRG (AID 2283532; active means hit-call score of the fitted dose curve at least 0.9, where 1 is the maximum; inactive means score below 0.9). The following applies: mRNA level, 48 h; actives raise or lower the signal. The gist of the method: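 TGFA transcript quantified by qRT-PCR (Fluidigm arrays) against three housekeeping genes, after 48 hours chemical treatment of HepaRG cells. Top concentration 100 uM with half-log dilutions, 8 points, duplicates, 0.5% DMSO.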

Read-out in experiment [3]: Transforming Growth Factor (TGFB1), TGFB1 (gene 7040)
Kind of experiment: LTEA_HepaRG_TGFB1: Life Technologies and Expression Analysis (LTEA) Assay for Transforming Growth Factor (TGFB1) Transporter using HepaRG (AID 2283533; active means hit-call score of the fitted dose curve at least 0.9, where 1 is the maximum; inactive means score below 0.9). The note with it: mRNA level, 48 h; actives raise or lower the signal. The gist of the method: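 Expression change of TGFB1 in human HepaRG cells is measured after a 48 h chemical exposure, up to 100 uM in 0.5% DMSO vehicle. Curves are fitted in both directions relative to the DMSO baseline.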

Read-out in the next experiment: TIMP1, TIMP1 (gene 7076)
Kind of experiment: LTEA_HepaRG_TIMP1: Life Technologies and Expression Analysis (LTEA) Assay for TIMP1 using HepaRG (AID 2283534; active means hit-call score of the fitted dose curve at least 0.9, where 1 is the maximum; inactive means score below 0.9;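 on outcome: TaqMan qRT-PCR signal normalized to ACTB GAPDH and POLR2A housekeeping genes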). The following applies: mRNA level, 48 h; actives raise or lower the signal. The gist of the method:
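We dosed human liver HepaRG cultures for 48 hours with up to 100 uM test chemical and measured TIMP1 expression by qRT-PCR. Activity in either direction is fitted relative to the 0.5% DMSO vehicle.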

Read-out in experiment [4]: Thyroid Hormone Responsive (THRSP), THRSP (gene 7069)
Kind of experiment: LTEA_HepaRG_THRSP: Life Technologies and Expression Analysis (LTEA) Assay for Thyroid Hormone Responsive (THRSP) using HepaRG (AID 2283536; active means hit-call score of the fitted dose curve at least 0.9, where 1 is the maximum; inactive means score below 0.9). The following applies: mRNA level, 48 h; actives raise or lower the signal. An outline of the steps:
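THRSP transcript quantified by Fluidigm qRT-PCR against three housekeeping genes after 48 h chemical exposure of HepaRG cells in serum-free induction medium; eight-point half-log series, top 100 uM, 0.5% DMSO vehicle, duplicate wells.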

Read-out in experiment [5]: Cellular tumor antigen p53 (Homo sapiens) (UniProt P04637)
Kind of experiment: LTEA_HepaRG_TP53: Life Technologies and Expression Analysis (LTEA) Assay for Tumor Protein P53 (TP53) using HepaRG (AID 2283537; active means hit-call score of the fitted dose curve at least 0.9, where 1 is the maximum; inactive means score below 0.9). The following applies: mRNA level, 48 h; actives raise or lower the signal. An outline of the steps: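 Gain or loss of TP53 mRNA signal is scored relative to 0.5% DMSO after 48 h chemical treatment of HepaRG liver cells, tested in duplicate at eight half-log concentrations up to 100 uM.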

Read-out in experiment [6]: UDP glucuronosyltransferase (UGT1A1), UGT1A1 (gene 54658)
Kind of experiment: LTEA_HepaRG_UGT1A1: Life Technologies and Expression Analysis (LTEA) Assay for UDP glucuronosyltransferase (UGT1A1) using HepaRG (AID 2283538; active means hit-call score of the fitted dose curve at least 0.9, where 1 is the maximum; inactive means score below 0.9). The note with it: mRNA level, 48 h; actives raise or lower the signal. The gist of the method: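 Cells are plated, cultured 48 h, switched to serum-free induction medium, then dosed 48 h at eight concentrations (max 100 uM, 0.5% DMSO). RNA is isolated and UGT1A1 expression measured by qRT-PCR; changes versus DMSO are fitted in both directions.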

Read-out in experiment [7]: UDP glucuronosyltransferase (UGT1A6), UGT1A6 (gene 54578)
Kind of experiment: LTEA_HepaRG_UGT1A6: Life Technologies and Expression Analysis (LTEA) Assay for UDP glucuronosyltransferase (UGT1A6) using HepaRG (AID 2283539; active means hit-call score of the fitted dose curve at least 0.9, where 1 is the maximum; inactive means score below 0.9). The following applies: mRNA level, 48 h; actives raise or lower the signal. The gist of the method: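 Endpoint is UGT1A6 transcript induction or loss in a human liver cell line, quantified by TaqMan qRT-PCR 48 h after dosing. Concentrations ran from 100 uM downward in half-log steps in 0.5% DMSO; activity was fitted in both directions versus vehicle.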

Read-out in experiment [8]: X-box binding protein 1 (XBP1), XBP1 (gene 7494)
Kind of experiment: LTEA_HepaRG_XBP1: Life Technologies and Expression Analysis (LTEA) Assay for X-box binding protein 1 (XBP1) using HepaRG (AID 2283540; active means hit-call score of the fitted dose curve at least 0.9, where 1 is the maximum; inactive means score below 0.9). The following applies: mRNA level, 48 h; actives raise or lower the signal. An outline of the steps: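 Human HepaRG monolayers receive test chemical for 48 h across an eight-point half-log series starting at 100 uM. XBP1 mRNA gain or loss is scored against DMSO by qRT-PCR.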

Experiment [9] is described as follows: LTEA_HepaRG_LDH_cytotoxicity: Cytotoxicity Assessment in the Life Technologies and Expression Analysis (LTEA) Assay (AID 2283563).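 On AC50: LDH activity released into spent culture medium as a marker of cell death.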 The gist of the method: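 Human HepaRG hepatic cells are treated with test chemicals for 48 h at up to 100 uM in 0.5% DMSO. Cytotoxicity is scored from medium LDH against the vehicle control.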
Experiment [10] is described as follows: ATG_XTT_Cytotoxicity: Cytotoxicity Assessment in the Attagene TRANS-FACTORIAL HepG2 Assay (AID 2283584).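 On AC50: XTT signal for cell number as viability in transfected HepG2 cells; cells exposed to compound for 24 h before reading; active means loss of viability signal versus DMSO baseline.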 An outline of the steps:
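Transfect HepG2 with GAL4-UAS reporter units, dose compound, incubate 24 h, then measure viable cell number by XTT. Fit concentration response against DMSO baseline.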

In experiment [11] the target is Cellular tumor antigen p53 (Homo sapiens) (UniProt P04637). Kind of experiment: TOX21_p53_BLA_p2_ratio: Tox21 HCT-116 p53 Agonism Beta-lactamase Assay, Ratio, Phase 2 (AID 2283592). The gist of the method:
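Cleaved-to-uncleaved substrate ratio (460 vs 530 nm) measured in HCT116 cells with an inducible beta-lactamase reporter linked to p53 activity. Compounds incubated 16 h at 37C before 2 h room-temperature CCF4-AM loading.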

Experiment [12] can be described thus: TOX21_p53_BLA_p3_viability: Viability Assessment in the Tox21 HCT-116 p53 Agonism Beta-lactamase Assay, Phase 3 (AID 2283593).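 Further: cells exposed to compound for 16 h before reading.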 An outline of the steps: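 Cellular ATP was quantified by CellTiter-Glo luminescence, read after 30 min at room temperature. Beforehand, HCT116 cells (4000/well) received compound 5 h post-seeding, 217-fold diluted from DMSO, then incubated 16 h at 37C.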

Experiment [13] can be described thus: TOX21_p53_BLA_p4_viability: Viability Assessment in the Tox21 HCT-116 p53 Agonism Beta-lactamase Assay, Phase 4 (AID 2283597).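 Further: hits lower the luminescence signal meaning cytotoxicity.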 An outline of the steps: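 Viability is taken as cellular ATP: after 16 h compound exposure of HCT116 cells and a 2 h room-temperature CCF4-AM substrate step, CellTiter-Glo reagent is added and luminescence is measured 30 min later.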

Experiment [14] deals with Cellular tumor antigen p53 (Homo sapiens) (UniProt P04637). Kind of experiment: TOX21_p53_BLA_p5_ratio: Tox21 HCT-116 p53 Agonism Beta-lactamase Assay, Ratio, Phase 5 (AID 2283599). The gist of the method: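 Beta-lactamase reporter ratio (blue 460 nm over green 530 nm, 405 nm excitation) after 2 h CCF4-AM loading, in HCT-116 cells exposed 16 h at 37 C to compounds pinned at 217-fold dilution. Increases relative to DMSO baseline scored.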

Experiment [15] in a line: TOX21_p53_BLA_p5_viability: Viability Assessment in the Tox21 HCT-116 p53 Agonism Beta-lactamase Assay, Phase 5 (AID 2283600). The gist of the method:
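Viability is taken from cellular ATP content, measured by luciferase luminescence in the same wells after the beta-lactamase ratio read. Cells are seeded at 4000 per well and exposed to DMSO-dissolved compounds, diluted 217-fold, for 16 h.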

In experiment [16] the target is Cellular tumor antigen p53 (Homo sapiens) (UniProt P04637). Kind of experiment: TOX21_p53_BLA_p4_ratio: Tox21 HCT-116 p53 Agonism Beta-lactamase Assay, Ratio, Phase 4 (AID 2283601). An outline of the steps:
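Signal is the blue/green (460nm/530nm) ratio of cleaved versus uncleaved CCF4-AM substrate, read after 2 h substrate loading. Cells were HCT116 carrying the p53-responsive beta-lactamase reporter, dosed 16 h at 37C, 5% CO2; CellTiter-Glo measured in parallel.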

Experiment [17] in a line: Tanguay_ZF_120hpf_MORT_legacy: (Legacy) Oregon State University Tanguay Lab 120 Hour Post-fertilization zebrafish Assay for Mortality (AID 2283633). The gist of the method: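 Mortality endpoint from a multiplexed whole-embryo zebrafish screen. Dechorionated wild-type embryos received compound at 6 hpf and remained under static exposure at 28C until 120 hpf, with death noted as a present/absent call.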

Experiment [18] is described as follows: TOX21_p53_BLA_p2_viability: Viability Assessment in the Tox21 HCT-116 p53 Agonism Beta-lactamase Assay, Phase 2 (AID 2283591).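 Further: compound exposure lasted 16 h at 37 °C; actives lower the ATP signal meaning cytotoxicity.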 An outline of the steps: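 Cytotoxicity readout: CellTiter-Glo ATP luminescence, 30 min at room temperature, after the beta-lactamase read. Cells were HCT116 exposed 16 h at 37C to compounds pin-transferred at 217-fold dilution from DMSO stocks.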

In experiment [19] the target is Cellular tumor antigen p53 (Homo sapiens) (UniProt P04637). Kind of experiment: TOX21_p53_BLA_p3_ratio: Tox21 HCT-116 p53 Agonism Beta-lactamase Assay, Ratio, Phase 3 (AID 2283596). An outline of the steps:
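Cells were seeded at 4000/well, rested 5 h at 37C, then dosed with DMSO compound solutions (217-fold dilution) for 16 h. CCF4-AM substrate was loaded for 2 h at room temperature, and the 460/530 nm emission ratio was fitted for gain of signal versus DMSO.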

Sequence of Cellular tumor antigen p53 (Homo sapiens) (P04637 whole entry, looked up): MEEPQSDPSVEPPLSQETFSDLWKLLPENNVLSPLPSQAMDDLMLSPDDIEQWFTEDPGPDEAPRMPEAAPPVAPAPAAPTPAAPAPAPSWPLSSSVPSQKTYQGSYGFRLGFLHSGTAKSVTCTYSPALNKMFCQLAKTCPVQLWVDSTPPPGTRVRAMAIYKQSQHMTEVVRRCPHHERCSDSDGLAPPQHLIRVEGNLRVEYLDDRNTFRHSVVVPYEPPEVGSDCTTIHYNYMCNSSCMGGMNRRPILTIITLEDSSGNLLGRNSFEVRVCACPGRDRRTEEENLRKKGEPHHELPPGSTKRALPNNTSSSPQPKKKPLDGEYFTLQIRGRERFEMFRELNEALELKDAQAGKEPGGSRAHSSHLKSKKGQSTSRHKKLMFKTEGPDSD

Regarding `CCOP(=S)(OCC)SCSP(=S)(OCC)OCC`, the outcome in experiment [1] is “inactive”; in [2], “inactive”; in experiment [3], “inactive”; in the experiment with TIMP1, TIMP1 (gene 7076) it was “inactive”; in experiment [7] it was “inactive”; in [9] it was “inactive”. The call in experiment [10], in experiment [11], in experiment [12], in experiment [13], in experiment [14] and in [15] was inactive. Further, the result in experiment [16] and in [17] was inactive. In addition, the AC50 in experiment [4] was 50 µM (active); in experiment [5] it was 0.217 µM (active); in experiment [6], 14.8 µM (active); in experiment [8], 0.245 µM (active).
As to `Nc1ccc(Cl)cc1C(=O)c1ccccc1`, the call in experiment [10] was inactive.
Still for that read-out and setting: the result for `N#CCCO` reads “inactive”.
As for `CC(=O)C=C(C)C`, in [10], the result was inactive.
As to `NC(=O)O`, the outcome in experiment [1] was “inactive”; in experiment [2], “inactive”; in experiment [3], “inactive”; with TIMP1, TIMP1 (gene 7076) it was “inactive”; in experiment [4], “inactive”; in [5] it was “inactive”. Further, the result in experiment [6], in [7], in experiment [8], in [9], in [10] and in [11] was inactive. Moreover, the outcome in [14], in experiment [15], in [16] and in [17] was inactive.
Take `O=C1C2(Cl)C3(Cl)C4(Cl)C(Cl)(Cl)C5(Cl)C3(Cl)C1(Cl)C5(Cl)C24Cl` (stereo not given): the AC50 in [1] is 93.5 µM (active); in experiment [3], 92.5 µM (active); with TIMP1, TIMP1 (gene 7076), 93.4 µM (active); in experiment [4], 9.2 µM (active); in experiment [5], 22.6 µM (active); in experiment [6], 15.8 µM (active). The AC50 is 94.7 µM (active) in experiment [7]; 92.4 µM (active) in experiment [8]; 72.1 µM (active) in experiment [9]; 31.8 µM (active) and 35.1 µM (active) in experiment [10]; 73.9 µM (active) and 73.7 µM (active) in experiment [18]; 82.6 µM (active) and 60.4 µM (active) in [11]. The concentration at half-maximal activity (AC50) is 72.4 µM (active) and 85.4 µM (active) in experiment [19]; 68.4 µM (active) and 66.4 µM (active) in [13]; 83.8 µM (active) and 85 µM (active) in [14]; 82 µM (active) and 83.7 µM (active) in [15]; 83.2 µM (active) and 60.3 µM (active) in experiment [16]. Further, the result in experiment [2], in experiment [10] and in experiment [17] was inactive.
With `CN(C)N=O`, the outcome is “inactive” in experiment [1]; “inactive” in experiment [2]; “inactive” in experiment [3]; “inactive” with TIMP1, TIMP1 (gene 7076); “inactive” in experiment [4]; “inactive” in [5]. The result in experiment [6], in [7], in experiment [8], in experiment [9], in [10] and in experiment [12] was inactive. In addition, the outcome in experiment [19], in experiment [13], in experiment [14], in experiment [15], in [16] and in experiment [17] was inactive.
For `CCCCCCCCc1ccc(O)cc1`, the outcome was “inactive” in [1]; “inactive” in [2]; “inactive” in [3]; “inactive” with TIMP1, TIMP1 (gene 7076); “inactive” in experiment [4]; “inactive” in [7]. Also, the result in experiment [8], in [9], in experiment [10], in experiment [18], in [11] and in [12] was inactive. For the same compound, the result in experiment [19], in experiment [13], in [14], in experiment [15], in [16] and in experiment [17] was inactive. The AC50 in [5] is 0.418 µM (active); in [6] it was 70.1 µM (active).

For orientation: AC50 means the concentration at which the activity in the assay is half-maximal.
